Data taken from ChEMBL document CHEMBL4513216, “Probing the Open Global Health Chemical Diversity Library for Multistage-Active Starting Points for Next-Generation Antimalarials” (ACS Infect Dis, 2020).
Among all 69,000 compounds or so, about 8,600 (12%) showed an effect of 50% or more. The sample holds strong results, similar compounds and a random draw of the others, so the mix is not that of the screen.

tested on: Plasmodium berghei; experiment: Screen against P. berghei liver stage (PbLuc), transformed with Luciferase, at 10uM; type: functional, HepG2; conditions: tested at 10 uM

Row | Compound | INHIBITION
1 | CN1CCc2cc(C(=O)N(C)C)c(NCC3CC3)nc2CC1 | 2.59%
2 | Cc1ccc(C(=O)NS(=O)(=O)c2ccccc2Br)c(=O)[nH]1 | 44.1%
3 | CCOCC1CN(Cc2cccc(C#N)c2)Cc2nccn2C1 (configuration not stated) | 41.8%
4 | O=C(c1cc(-c2cn[nH]c2)nc2cc(F)ccc12)N1CCS(=O)(=O)CC1 | 79.9%
5 | CC(Cn1ccnc1)NC(=O)NCCc1ccc(Cl)s1 (configuration not stated) | -5.25%
6 | CCOC(=O)C1(Cc2cccc(OC)c2)CCN(Cc2ccon2)CC1 | 55.7%
7 | CC(=O)N(CCc1nc(-c2cc(C(N)=O)co2)cs1)C(C)C | -49.3%
8 | c1cnc(N2CCCC(NCc3cccc4c3OCCO4)C2)nc1 (configuration not stated) | 22.9%
9 | CC(O)CN(C(=O)NC1CCN(CC2CCCCC2)CC1)C(C)C (configuration not stated) | 21.2%
10 | CC(C)N1CCC2(CCN(C(=O)c3cccnc3)CC2)C1 | 15.4%
11 | COc1ccc(-c2cc(C(=O)NCCCn3ccnc3C)n(C)n2)cc1 | 18.3%
12 | Cc1cc(CN2CCC(C3CCN(CCc4ccccc4)CC3)C2)[nH]n1 (configuration not stated) | 9.63%
13 | CCS(=O)(=O)N1CCCC2(CCCN2Cc2cccc(F)c2)C1 (configuration not stated) | -22.1%
14 | CCNC(=O)N(C)C1CCCc2nc(C)sc21 (configuration not stated) | 64.9%
15 | CCOCc1cnc2n1CCN(C(=O)Cc1cccs1)C2C (configuration not stated) | 34.6%
16 | CC(=O)N1CCC(c2ccnc(Nc3cnccn3)n2)C1 (configuration not stated) | 50.6%
17 | Cc1nc(Nc2nccs2)cc(C2CN(C(C)C)C2)n1 | -17.9%
18 | CS(=O)(=O)N1CCCC12CCCN(C(=O)c1ccc3[nH]ccc3c1)C2 (configuration not stated) | 57.9%
19 | Cc1ccc(OCc2occc2C(=O)N2CCCCC(N)C2)cc1 (configuration not stated) | 11.8%
20 | O=C(NC1CCCCC1)C1CCCN(C(=O)Nc2ccccn2)C1 (configuration not stated) | 66.1%
21 | Cc1cc(NC(=O)Cn2ccc(-c3ccc4c(c3)OCO4)n2)n(C)n1 | 13.8%
22 | COCCCNC(=O)CN(C)C(=O)c1ccc(OC)cc1O | 7.925%
23 | Cc1n[nH]cc1CNCC(O)c1ccc(F)c(F)c1 (configuration not stated) | 1.24%
24 | Cc1nc[nH]c1CN1CCCC12CCN(c1ccccn1)CC2 | 20.9%
25 | Cc1cccc(CO[C@@H]2CC[C@H]3[C@H]2OCCN3Cc2ccsc2)n1 | 16.6%
26 | CC(C)(C)OC(=O)NCCNC(=O)c1ccc(-c2ccco2)[nH]c1=O | 7.12%
27 | COCC(=O)N1CCC2(CC1)CN(c1cncnc1)C(=O)CO2 | 24.1%
